Screening data as filed in PubChem.
A selection: hits, their analogues and other compounds. The true share with any hit is near 9.3%.
FMDV inh – High Throughput Screening for Foot and Mouth Disease Virus Antivirals | FMDV antiviral cell-based qHTS | 410,000 compounds, 1.2% hits | Potency, µM (highest dose often 57.9 µM), inactives show at the top dose activity change, negative = inhibition, actives largely listed as inhibitors; calls by dose curve; tested in HEK293T cells; further: read-out not given here; potency means the concentration at half of the fitted maximal effect; nearly all actives have a fitted effect of over 45% in size
Vaccinia mCherry – qHTS for Stage-Specific Inhibitors of Vaccinia Orthopoxvirus: mCherry Reporter Primary qHTS. Vaccinia virus mCherry reporter infection, fluorescence. Potency, µM (highest dose often 36.5 µM), inactives show at the highest dose activity change, negative = inhibition, most hits filed as inhibitors. 310,000 compounds, 0.63% hits. AID 720579, 2013; calls by dose curve; tested in A549 cells; further: potency means the concentration at half of the fitted maximal effect; nearly all actives have a fitted effect of over 35% in size
VACV Venus inh – qHTS for Stage-Specific Inhibitors of Vaccinia Orthopoxvirus: Venus Reporter Primary qHTS; 330,000 compounds, 0.46% hits; Potency, µM (highest dose often 36.5 µM), inactives show at the top dose activity change, negative = inhibition, most hits filed as inhibitors; Vaccinia virus Venus reporter expression, fluorescence; calls by dose curve; tested in A549 cells; further: potency means the concentration at half of the fitted maximal effect; nearly all actives have a fitted effect of over 30% in size
Sm TGR inh – qHTS Assay for the Inhibitors of Schistosoma Mansoni Peroxiredoxins | 360,000 compounds, 3% hits | Schistosoma mansoni thioredoxin glutathione reductase (TGR), Q962Y6 | purified TGR, DTNB reduction, TNB absorbance 405 nm | Potency, µM (highest dose often 114 µM), for inactives: top-dose activity change, negative = inhibition, most hits filed as inhibitors; further: potency means the concentration at half of the fitted maximal effect; nearly all actives have a fitted effect of over 60% in size
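TGR 20 nM + NADPH 100 uM (dispensed conc.), cpd preinc 15 min RT; start with NADPH (500 uM addition) then DTNB (15 mM addition). Kinetic TNB absorbance, 405 nm filter. Four-parameter Hill fit across titration.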
HCMV inh – qHTS Assay for inhibitors of the human cytomegalovirus (HCMV); HFF cells, HCMV-luciferase reporter, 72 h; hits give low values; activity change, negative = inhibition, % at 57.5 µM; 410,000 compounds, 4.5% hits; AID 1259415, 2018; in the data active means activity change below about -60%; inconclusive means no clear call, values can overlap the other calls; inactive means above about -39%
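After 16 h attachment at 37C, HFF cells received test compound and HCMV-luciferase (1 PFU/cell); reporter luminescence read 72 h later, data normalized against buffer-only and known inhibitor Salinomycin.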
HCV inh – qHTS Assay for Inhibitors of Hepatitis C Virus (HCV); Huh7.5.1 HCVcc-Cre infection, luciferase reporter, 44 h; Potency, µM (series often up to 41.8 µM), inactives show at the top dose activity change, negative = inhibition, actives largely listed as inhibitors; 340,000 compounds, 3.4% hits; further: potency means the concentration at half of the fitted maximal effect
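Compounds are dispensed onto cells plated 4 h earlier at 1,000 per well, with HCVcc-Cre virus (about 0.5 moi) added next. Following 44 h of culture, luminescent signal is measured for 15 sec after 15 min with substrate at room temperature.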
The depositor's hits bear a star; [ ] = remark or other dose. Unless noted, the call rests on the fitted dose curve; in most records, active means well fitted curve in the direction sought with a large enough effect; inconclusive means small, poorly fitted or top-dose-only effect, or another doubt; inactive means no such curve, though single readings can be large; an effect the other way counts as inactive or inconclusive. On the % scale 0 is the no-effect control and ±100 the full control effect.

Results for COc1cc(/C=N/NC(=O)c2ccc(COc3cc(C)ccc3C(C)C)cc2)cc(OC)c1O ?
FMDV inh: inconclusive; Vaccinia mCherry: -14%; VACV Venus inh: -7%; Sm TGR inh: -7%; HCMV inh: -88*; HCV inh: inconclusive

What do the screens show for `CN(C)S(=O)(=O)Oc1ccc(C(=O)Nc2cccc(C(F)(F)F)c2)cc1`?
FMDV inh: 14µM*; Sm TGR inh: inconclusive; HCMV inh: -76*; HCV inh: 11µM*

What do the screens show for `COc1ccccc1C1C=C(c2ccccc2)Nc2nnnn21` (centres undefined)?
FMDV inh: -5%; Sm TGR inh: -10%; HCMV inh: inconclusive; HCV inh: -9%

What do the screens show for `CCOC(=O)N1CCN(C(=O)CSCC(=O)N=c2sc3ccccc3n2C)CC1`?
FMDV inh: inconclusive; VACV Venus inh: -16%; Sm TGR inh: 16µM*; HCV inh: 7%

What do the screens show for `Cn1c(CCN2CCCC2)nc2cc(NC(=O)COc3ccc(Cl)cc3)ccc21`?
FMDV inh: -1%; Vaccinia mCherry: inactive; VACV Venus inh: -19%; HCMV inh: inconclusive

How did CCCCCC(=O)O[C@]1(C(C)=O)CC[C@H]2[C@@H]3CCC4=CC(=O)CC[C@]4(C)[C@H]3CC[C@@]21C do in these assays?
FMDV inh: 0%; Vaccinia mCherry: inconclusive; VACV Venus inh: -29%; Sm TGR inh: -16%; HCMV inh: -68*; HCV inh: inconclusive

How did Nc1nc(-c2ccc3c(c2)OCCO3)cs1 do in these assays?
FMDV inh: 34%; Vaccinia mCherry: -18%[1.46 µM]; VACV Venus inh: 7.1µM*; Sm TGR inh: -33%; HCMV inh: 78; HCV inh: inconclusive

What do the screens show for `O=C1CC(N2CCC(c3nc4ccccc4[nH]3)CC2)C(=O)N1Cc1ccccc1` (centres undefined)?
Vaccinia mCherry: inactive; VACV Venus inh: -12%; Sm TGR inh: inconclusive; HCMV inh: -15; HCV inh: 1%

What do the screens show for `Cc1ccc(-c2cc(-c3ccc(C)cc3)[n+](-c3ccc(C(=O)O)cc3)c(-c3ccc(C)cc3)c2)cc1`?
FMDV inh: -7%; Vaccinia mCherry: inactive; VACV Venus inh: -10%; Sm TGR inh: 1%; HCMV inh: 7; HCV inh: 41%

How did Cc1[nH]nc2c1C(Cc1ccccc1)C(C#N)=C(N)O2 (centres undefined) do in these assays?
FMDV inh: 4%; Vaccinia mCherry: 3%; VACV Venus inh: 12%; Sm TGR inh: 20µM*; HCMV inh: 24; HCV inh: 9%

What do the screens show for `C=CCn1c(SCC(=O)Nc2ccc(OC)cc2)nc2ccccc2c1=O`?
FMDV inh: 12%; Vaccinia mCherry: -16%; VACV Venus inh: -18%; Sm TGR inh: 1%; HCMV inh: -19; HCV inh: -13%

What do the screens show for `CC(=O)N1c2ccc(S(=O)(=O)N3CCC(C(=O)N4CCN(c5ccc(Cl)cc5)CC4)CC3)cc2CC1C` (centres undefined)?
FMDV inh: inconclusive; Sm TGR inh: 7%; HCMV inh: -74*; HCV inh: 10µM*

Results for CCCOc1ccc(N2C(=O)CC(SCCc3nc4ccccc4[nH]3)C2=O)cc1 (centres undefined) ?
FMDV inh: -36%; Sm TGR inh: -13%[57.1 µM]; HCMV inh: -10; HCV inh: 6%

Results for Brc1ccc(N/N=C(/N=Nc2nn[nH]n2)c2ccccc2)cc1 ?
FMDV inh: -23%; Vaccinia mCherry: inconclusive; VACV Venus inh: 13µM*; Sm TGR inh: 0%; HCMV inh: -100*; HCV inh: 5.6µM*

What do the screens show for `COc1cccc(CNC(=O)C2CCCN(c3nnc(-n4c(C)ccc4C)s3)C2)c1OC` (centres undefined)?
FMDV inh: -19%; Vaccinia mCherry: -16%; VACV Venus inh: -9%; Sm TGR inh: -18%; HCMV inh: -30

How did CCOc1ccc(NC(=S)NCc2ccc3c(c2)OCO3)cc1 do in these assays?
FMDV inh: 58%; Vaccinia mCherry: -3%[7.34 µM]; VACV Venus inh: -3%[7.34 µM]; Sm TGR inh: 5µM*; HCMV inh: 11; HCV inh: 1%

How did O=C(NC(=S)Nc1ccccc1C(=O)O)c1cncc(Br)c1 do in these assays?
FMDV inh: -2%; Vaccinia mCherry: -4%; VACV Venus inh: -5%; Sm TGR inh: 4%; HCMV inh: 9; HCV inh: 7%

What do the screens show for `O=C(Nc1ccccc1N1CCCC1)c1cc(S(=O)(=O)N2CCOCC2)ccc1Cl`?
FMDV inh: -26%; Vaccinia mCherry: -8%; VACV Venus inh: -9%; Sm TGR inh: 4%; HCMV inh: inconclusive; HCV inh: -12%

Results for COc1cccc(-n2c(SCC(=O)N3CCCCC3)nc3c([nH]c4ccccc43)c2=O)c1 ?
FMDV inh: -13%; Vaccinia mCherry: 1%; VACV Venus inh: 2%; Sm TGR inh: 3%; HCMV inh: 17; HCV inh: 4%

How did COc1ccc(S(=O)(=O)Nc2ccc(Cc3ccncc3)cc2)cc1OC do in these assays?
FMDV inh: -17%; Vaccinia mCherry: inconclusive; VACV Venus inh: -30%; Sm TGR inh: -5%; HCMV inh: -65*; HCV inh: inconclusive

How did Cc1ccc(/C=C2\SC(=S)N(CCCC(=O)NC3CCCC3)C2=O)cc1 do in these assays?
FMDV inh: 16µM*; Vaccinia mCherry: -10%; VACV Venus inh: -13%; Sm TGR inh: 5%; HCMV inh: -61*; HCV inh: 20%

How did COc1cc(/C=C/c2[nH]c(=O)[nH]c(=O)c2[N+](=O)[O-])ccc1OCCC(C)C do in these assays?
FMDV inh: 28µM*; Vaccinia mCherry: -7%; VACV Venus inh: -4%; Sm TGR inh: -6%; HCMV inh: -24; HCV inh: 10%

Results for Cc1ccc2occ(/C=N/NC(=O)c3ccncc3)c(=O)c2c1 ?
FMDV inh: 1%; Sm TGR inh: -16%; HCMV inh: -31; HCV inh: 5%

How did Nc1ncnc2c(C3OC(CO)C(O)C3O)c[nH]c12 (centres undefined) do in these assays?
FMDV inh: 0%; Vaccinia mCherry: 0.28µM*; VACV Venus inh: 0.25µM*; HCMV inh: -98*; HCV inh: inconclusive

How did CC1CC(C)CN(c2oc(-c3ccco3)nc2C#N)C1 (centres undefined) do in these assays?
FMDV inh: -4%; Vaccinia mCherry: -8%; VACV Venus inh: -6%; Sm TGR inh: -27%; HCMV inh: -29; HCV inh: 15%

How did COc1cccc(OC)c1C(=O)Nc1sc2c(c1C(N)=O)CCN(Cc1ccccc1)C2 do in these assays?
FMDV inh: inconclusive; Vaccinia mCherry: inactive; VACV Venus inh: -11%; Sm TGR inh: -15%; HCMV inh: -7; HCV inh: -6%
